# An excerpt weighted towards active compounds, which were near 27% of everything screened.
# sEH inh: soluble epoxide hydrolase inhibitors, primary screen, biochemical, human sEH. Bifunctional epoxide hydrolase 2 (Homo sapiens), P34913. recombinant human sEH enzymatic activity assay. inhibition, % at 2 µM. actives 0.34% (n = 91,000). AID 707, 2007; in the data active = inhibition above about 80%
# CYP2C19 inhib: blockers of cytochrome P450 2C19 activity – biochemical, luminescence, ADME assay, primary screen. CYP2C19 Supersomes, luciferin-H EGE luminescence, 30 min. AID 778, 2007. actives 21% (n = 96,000). P33261. inhibition, % at 5 µM;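 active = CYP2C19 inhibition above a set limit at 5 µM in the primary screen, cut at about 50% in these data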;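 note: plate controls were negative control wells for no effect and 2.5 mM tranylcypromine positive control for full effect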
# Target sequence (P33261 whole entry, looked up): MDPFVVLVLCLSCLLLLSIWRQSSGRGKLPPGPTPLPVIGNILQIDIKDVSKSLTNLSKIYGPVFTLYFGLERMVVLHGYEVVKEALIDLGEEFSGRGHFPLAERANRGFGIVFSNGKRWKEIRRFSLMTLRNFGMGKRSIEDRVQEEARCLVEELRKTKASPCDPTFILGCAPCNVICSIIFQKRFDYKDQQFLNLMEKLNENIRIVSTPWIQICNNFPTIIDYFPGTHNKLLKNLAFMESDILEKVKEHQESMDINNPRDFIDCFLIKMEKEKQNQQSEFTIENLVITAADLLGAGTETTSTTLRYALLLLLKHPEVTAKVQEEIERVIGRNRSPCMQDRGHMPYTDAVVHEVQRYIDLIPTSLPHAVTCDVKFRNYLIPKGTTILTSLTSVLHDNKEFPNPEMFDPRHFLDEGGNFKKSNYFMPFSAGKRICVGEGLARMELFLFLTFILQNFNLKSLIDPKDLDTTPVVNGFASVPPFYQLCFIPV
# CYP2C9 inhib: blockers of cytochrome P450 2C9 activity – biochemical, luminescence, ADME assay, primary screen | inhibition, % at 5 µM | actives 20% (n = 96,000) | AID 777, 2007 | CYP2C9 Supersomes, luciferin-H conversion | P11712;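 active = blocking of liver enzyme CYP2C9 beyond about 50% at 5 µM, limit read from the data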
# sEH activator: soluble epoxide hydrolase activators, primary screen, biochemical, human sEH | purified human sEH enzymatic activity, activator screen | actives 0.04% (n = 91,000) | Bifunctional epoxide hydrolase 2 (Homo sapiens), P34913 | activation, % at 2 µM; in the data active = activation above about 37%
# CYP2C19 activ: human CYP2C19 activators, primary screen, biochemical, luminescence. activation factor at 5 µM. AID 1025, 2008. Cytochrome P450 2C19 (Homo sapiens), P33261. 96,000 tested, under 10 active. recombinant CYP2C19, luciferin-H EGE luminescence; stronger effect = higher value; 0 = fully inhibited enzyme, 1 = untreated enzyme;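 active = activation factor of at least 2 at 5 µM in the primary screen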;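 note: 0 = wells with 2.5 mM tranylcypromine and 1 = vehicle-only wells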
# CYP2C9 activ: human CYP2C9 activators, primary screen, biochemical, luminescence; actives 1.4% (n = 96,000); Cytochrome P450 2C9 (Homo sapiens), P11712; activation factor at 5 µM; AID 1024, 2008; recombinant CYP2C9, luciferin-H conversion; stronger effect = higher value; factor 1 = untreated enzyme, 0 = blocked;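 active = activation factor of 2 or more for CYP2C9 at a 5 µM dose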;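 note: 0 = sulfaphenazole-blocked wells and 1 = vehicle-only wells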
# * marks the source's active call; other numbers are inactive results; . = not tested or not shown.
SMILES,sEH inh,CYP2C19 inhib,CYP2C9 inhib,sEH activator,CYP2C19 activ,CYP2C9 activ
COc1ccc(NC(=O)CSc2ncnc3c2cnn3Cc2ccccc2)cc1OC,17.7,17.7,34.2,-18.5,0.8,0.7
C=CCn1c(SCc2ccc3c(c2)OCO3)nc2scc(-c3ccco3)c2c1=O,-9.2,42.7,24.7,13.0,0.6,0.8
COc1ccc(NC(=O)C(NC(=O)c2ccccc2)C(C)C)cc1 (stereo not given),0.3,12.3,10.6,0.7,0.9,0.9
COc1cc(NC(=O)C2CCCN(S(=O)(=O)c3cccc4nsnc34)C2)cc(OC)c1 (stereo not given),7.6,29.0,62.9*,-6.9,0.7,0.4
Nn1c(SCC(=O)Nc2ccc(F)cc2F)nnc1-c1cccnc1,4.7,0.7,22.8,-2.9,1,0.8
Cc1nc([N+](=O)[O-])c(N2CCN(Cc3ccccc3)CC2)n1Cc1ccccc1,0.4,53.9*,57.1*,2.0,0.5,0.4
C(=N\N1CCN(Cc2cccc3ccccc23)CC1)/c1cccnc1,-1.7,31.3,-1.6,4.1,0.7,1
CCn1c(CNC(=O)c2cccc(C)c2)nnc1SCC(=O)NC1CCCCC1C (stereo not given),-4.2,11.4,13.1,7.8,0.9,0.9
Cc1sc2ncnc(NCc3cccs3)c2c1C,-6.6,51.6*,42.2,9.6,0.5,0.6
Cc1ccccc1-c1nc(S(=O)(=O)c2ccc(Br)cc2)c(NCc2cccnc2)o1,14.0,82.0*,66.3*,-12.1,0.2,0.3
Cn1nnnc1SCCNCc1ccccc1F,3.6,79.0*,41.1,-3.8,0.2,0.6
COc1ccc(-c2nn3c(C4CCCCC4)nnc3s2)cc1OC,-8.3,73.7*,63.9*,8.2,0.3,0.4
Clc1ccccc1OCc1nc(-c2ccc(Br)o2)no1,.,93.8*,57.8*,.,0.1,0.4
O=C(O)c1cnc(-c2ccccc2)nc1Sc1cccc(Cl)c1,6.7,5.7,39.8,-4.4,0.9,0.6
CCN(CC(=O)Nc1ccc(OC)c(OC)c1)S(=O)(=O)c1ccc(C)cc1,-2.5,10.0,11.5,5.0,0.9,0.9
O=C(OCc1nnc(-c2ccc(Cl)cc2)o1)c1ccncc1,-12.0,65.3*,67.2*,11.2,0.3,0.3
CC(O)c1cccc(NC2=CC(=O)CC(C)(C)C2)c1 (stereo not given),-10.1,29.0,21.0,13.1,0.7,0.8
Cc1cccc(-c2cc3nc4c(c(N5CCOCC5)n3n2)CCCC4)c1,-7.8,26.1,55.0*,7.0,0.7,0.4
CN(CC(=O)N1CCc2ccccc21)S(=O)(=O)c1ccc(Br)s1,7.3,93.8*,-23.4,-6.0,0.1,1.2
CCc1nc(N2CCN(C(=O)c3ccco3)CC2)c2oc3ccccc3c2n1,-5.7,94.7*,91.8*,3.6,0.1,0.1
CC1CN(C(=O)C(c2ccccc2)c2ccccc2)CC(C)O1 (stereo not given),14.6,9.9,11.3,-14.8,0.9,0.9
COc1ccc(-c2cc(C(F)(F)F)nc(SCC(=O)Nc3cc(C)on3)n2)cc1OC,-2.4,-4.4,49.8,1.4,1,0.5
CC1(C)SCC2C(=O)N3C(CSC3(C)C)C(=O)N21 (stereo not given),25.5,14.5,9.7,-25.8,0.9,0.9
Cc1sc(NC(=O)CSc2nc(N)n(CC(=O)c3ccccc3)n2)c(C#N)c1C,-7.4,93.0*,98.2*,9.2,0.1,0
CC1CN=C(N(C(=O)Nc2ccccc2)c2ccc(F)cc2)S1 (stereo not given),9.8,75.9*,76.1*,-12.2,0.2,0.2
SMILES,sEH inh,CYP2C19 inhib,CYP2C9 inhib,sEH activator,CYP2C19 activ,CYP2C9 activ
COC(=O)c1cc2oc(C)cc2n1CC(=O)Nc1cc(C)cc(C)c1,7.7,-11.4,3.9,-5.3,1.1,1
COc1ccc(-c2nnc3sc(C4CCCCC4)nn23)cc1OC,-0.2,28.1,27.2,0.6,0.7,0.7
CCC(=O)Nc1ccc(NC(=O)c2ccc3c(c2)OCO3)cc1,-1.3,9.3,14.2,2.1,0.9,0.9
CC(C)(C)OC(=O)N1CCC(c2cc(=O)n3[nH]cc(C(=O)NC4CCCC4)c3n2)CC1,-1.7,39.4,95.2*,4.0,0.6,0
Cc1ccc(C)c(S(=O)(=O)N2CCN(CC(=O)NC(=O)NCc3ccccc3)CC2)c1,1.7,21.2,-123.1,-2.1,0.8,2.2*
COc1ccc(OC)c(CNCCNC(=O)c2ccco2)c1,-7.8,73.1*,12.7,9.2,0.3,0.9
CSCCOC(=O)c1[nH]c2c(c1C)C(=O)CC(c1ccco1)C2 (stereo not given),.,5.1,52.4*,.,0.9,0.5
CN1CCNC(=O)C1CC(=O)O (stereo not given),-27.9,-16.9,-8.4,28.0,1.2,1.1
CCOC(=O)c1ccc(CSc2nnc(-c3ccncc3)n2N)cc1,-9.4,67.6*,37.8,3.7,0.3,0.6
COc1ccc(-c2nnc(SCC(=O)Nc3cc(C)on3)n2C)cc1OC,-8.6,4.7,-0.8,10.9,1,1
CN(C)c1ccnc(Oc2ccc(C(C)(C)C)cc2)c1C#N,3.3,4.1,-6.7,-1.6,1,1.1
O=C(Nc1ncnc2sc3c(c12)CCC3)c1ccco1,16.1,43.5,-139.0,-16.8,0.6,2.4*
CCC(NC(=O)Nn1cnnc1)(C(F)(F)F)C(F)(F)F,-18.4,.,.,13.4,.,.
Cc1nc2ccccc2c2oc(C(=O)N3CCN(C(=O)c4ccco4)CC3)cc12,.,21.5,39.4,.,0.8,0.6
O=C(CCN1CCN(CC(=O)Nc2ccccc2F)CC1)Nc1ccccc1F,8.5,74.1*,43.0,-5.2,0.3,0.6
Cc1c(C(=O)NCc2ccc3c(c2)OCO3)oc2ccc(Br)cc12,5.2,-0.7,96.9*,-2.6,1,0
CCn1c(=O)cc(SCC(=O)NCCCN2CCN(c3ccccc3F)CC2)c2ccccc21,3.4,-2.4,-39.2,-4.7,1,1.4
COCCCNC(=O)c1ccccc1NS(C)(=O)=O,2.9,0.7,-5.2,-2.2,1,1.1
Cc1c(Cl)cnc(NC(=O)COC(=O)C(NC(=O)c2ccco2)C(C)C)c1Cl (stereo not given),5.1,76.9*,49.8,-2.5,0.2,0.5
COc1ccc(S(=O)(=O)N2CCN(CC(=O)Nc3ccc(F)c(F)c3)CC2)cc1,14.9,69.5*,-122.7,-11.6,0.3,2.2*
O=C(CN1CCN(c2ccccc2)CC1)Nc1cccc(C(F)(F)F)c1,11.4,26.6,28.8,-13.1,0.7,0.7
O=C(c1ccc2c(c1)OCCO2)C1CCN(S(=O)(=O)c2ccc(F)cc2)CC1,9.4,-4.4,-7.5,-10.1,1,1.1
COc1cc2c(cc1OC)-c1cc(OCCN3CCOCC3)nc(=O)n1CC2,-7.9,1.3,-1.5,4.9,1,1
